Several values for one entry are separate records, joined by “and”; a condition that tells them apart may be missing. Equal entries are not always repeated. Records with an inconclusive call do not appear. A call without a number means that no potency is given here. More than one record can exist for a structure, and the calls need not agree. Activity calls are given as the source filed them. Calls follow the shape of the full dose curve.
Potency is read from the fitted curve at half-maximal effect.

This assay is described as follows: Nuclear factor erythroid 2-related factor 2/antioxidant responsive element (Nrf2/ARE) small molecule agonists: luciferase reporter gene qHTS assay in human keratinocytes (AID 1919969). Also: nearly all actives have a fitted effect of over 35% in size. To be noted: KeratinoSens HaCaT ARE-luciferase, luminescence, 24 h; series mostly up to 92.4 µM. The text has this: National Center for Advancing Translational Sciences [NCATS]
Division of Preclinical Innovation [DPI]
U.S. Environmental Protection Agency [EPA]
National Institutes of Environmental Health Sciences [NIEHS]
National Toxicology Program [NTP]
U.S. Food and Drug Administration [FDA]
Oxidative stress has been implicated in the pathogenesis of a variety of diseases ranging from cancer to neurodegeneration. The antioxidant response element (ARE) signaling pathway plays an important role in the amelioration of oxidative stress. The KeratinoSens (Givaudan, Switzerland) is an in vitro test method which quantifies luciferase induction as a measure of activation of Keap1-Nrf2-antioxidationt/electrophile response element (ARE) dependant pathway in HaCaT human keratinocytes stably transfected with a selectable plasmid. The KeratinoSens assay is a cell-based assay with a reporter cell line to detect potential skin sensitizers by their ability to induce the Nrf2/ARE-response. The activation of the report gene under culture conditions can be detected by ONE-Glo Luciferase Assay System (Promega, Madison, WI). This cell line has been used to screen the Tox21 10K compound library to identify agonists that induce oxidative stress. The cytotoxicity of the Tox21 compound library against the KS-ARE cell line was tested in parallel by measuring the cell viability using CellTiter- Fluor assay system (Promega, Madison, WI) in the same wells.
HaCaT derived cell line KeratinoSens were dispensed at 1,500 cells/5uL/well in 1536-well white wall/solid bottom plates using a Multidrop Combi (ThermoFisher Scientific, Waltham, MA) dispenser. After the assay plates were incubated at 37 C/5% CO2 for 5 h, 23 nL of compounds dissolved in DMSO, positive controls or DMSO only was transferred to the assay plate by a pintool workstation (Kalypsys, San Diego, CA). The plates were incubated at 37 C/5% CO2 for 23 h, followed by addition of 1uL/well of CellTiter-Fluor reagent into the assay plates using a Flying Reagent Dispenser (Aurora Discovery, San Diego, CA) for cell viability readout that measures cytotoxicity. After 1 h incubation at 37 C/5% CO2 the fluorescence intensity was measured using a ViewLux (PerkinElmer, Shelton, CT) plate reader. Then 4uL/well of One-Glo were added using a Flying Reagent Dispenser. After the plates were incubated at room temperature for 30 min, the luminescence intensity in the assay plates was measured using ViewLux plate reader.
With `CC(CN1c2ccccc2Sc2ccccc21)N(C)C` (stereo not given), the Potency entry is “inactive”.
The same measure, in the same setting: in the case of `Nc1c(S(=O)(=O)O)cc(Br)c2c1C(=O)c1ccccc1C2=O` it was “inactive”; in that of `C=CCCC`, “inactive”; in that of `C/C=C/C(=O)O`, “inactive”.
Same read-out and setting: then `CN1CCCC1`, with “inactive”.
On the same count and under the same terms, then `CC(C)(CO)[C@@H](O)C(=O)NCCC(=O)O`, with “inactive”.
As for `CC1=CC[C@@H]2C[C@H]1C2(C)C`, the activity, positive = activation was -20.3% [at 19 µM] (inactive).
`CN(C)CCCNCCC#N`: the Potency result is “inactive”.
Still for that read-out and setting: then `CC(C)=CCC[C@H](C)CC=O`, with “inactive”.
Consider `NCC1CCCC(CN)C1` (stereo not given), for which the Potency entry is “inactive”.
On to `C=CC(C)(O)CC/C=C(\C)CC` (stereo not given), for which the Potency entry was “inactive”.
The same measure, in the same setting: in the case of `O=C(O)c1ccccc1C(c1ccc(O)cc1)c1ccc(O)cc1` it was “inactive”; in that of `Cc1sccc1Br`, “inactive”; in that of `Clc1ccc2c(Cl)ccnc2c1`, “inactive”.
The same measure, in the same setting: then `Cn1cnc2c(F)c(Nc3ccc(Br)cc3Cl)c(C(=O)NOCCO)cc21`, with “inactive”.
Regarding `COc1ccc2nc(N)sc2c1`, the Potency entry is “inactive and 54.5 µM (active)”.
For `CCC(=O)O[C@H]1[C@H](O[C@@H]2[C@@H](C)[C@H](O[C@H]3C[C@@](C)(OC)[C@@H](O)[C@H](C)O3)[C@@H](C)C(=O)O[C@H](CC)[C@@](C)(O)[C@H](O)[C@@H](C)C(=O)[C@H](C)C[C@@]2(C)O)O[C@H](C)C[C@@H]1N(C)C`, the Potency entry is “inactive”.
Take `CCCCC(CC)COP(=O)(O)OCC(CC)CCCC` (stereo not given): the Potency result is “inactive”.
Regarding `CCCCCCCCCCCCCC[P+](CCCC)(CCCC)CCCC`, the Potency entry was “inactive”.
Still for that read-out and setting: in the case of `O=C(CCCN1CCC(O)(c2cccc(C(F)(F)F)c2)CC1)c1ccc(F)cc1` it was “inactive”.
Same read-out and setting: then `COCC(C)OC(C)=O` (stereo not given), with “inactive”; and `CCCCCCCCCCCCCCC(=O)O`, with “inactive”.
The same measure, in the same setting: then `COc1cc(C=O)ccc1OC(=O)C(C)C`, with “inactive”.
For `Clc1ccc2c(c1)Nc1ccccc1S2`, the Potency entry is “inactive”.
Take `Clc1ccccc1C(c1ccccc1)(c1ccccc1)n1ccnc1`: the Potency result is “inactive”.
Same read-out and setting: in the case of `CCN1CCC[C@H]1CNC(=O)c1c(O)c(Cl)cc(Cl)c1OC` it was “inactive”.
On the same count and under the same terms, in the case of `CCCC[O][Al]([O]CCCC)[O]CCCC` it was “inactive”.
Same read-out and setting: in the case of `Clc1cc(Cl)c(Cl)c(Cl)c1Cl` it was “inactive”; in that of `NS(=O)(=O)c1ccc(NC(=O)CCC(=O)O)cc1`, “inactive”.
For the compound `Cc1cccc2cccnc12`, the Potency result was “inactive”.
As to `COC(=O)/C=C(/C)N`, the Potency result is “inactive”.
As to `CCCC[C@H]1CN(CC2CCOCC2)C(=O)OC12CCN(C1(C)CCN(C(=O)c3c(C)ncnc3C)CC1)CC2`, the Potency result was “inactive”.
Consider `CC/C=C\C/C=C\C/C=C\CCCCCCCC(=O)O`, for which the Potency was 60.6 µM (active) and 54.5 µM (active).
With `CC(C)(c1ccc(O)cc1)c1ccc(O)cc1`, the Potency result is “inactive and 62.2 µM (active)”.
On to `CC(C)=CCCC(C)CC=O` (stereo not given), for which the Potency entry was “inactive”.
Regarding `O=C(O)C[C@H](NC(=O)OCc1ccccc1)C(=O)O`, the Potency entry was “inactive”.
As for `CC(=O)CC(N)=O`, the Potency result is “inactive”.
Consider `Cc1oc(C)c(C(=O)Nc2ccccc2)c1C`, for which the Potency entry was “inactive”.
Still for that read-out and setting: in the case of `CC[C@]1(O)C[C@@H]2CN(CCc3c([nH]c4ccccc34)[C@@](C(=O)OC)(c3cc4c(cc3OC)N(C)[C@H]3[C@@](O)(C(=O)OC)[C@H](OC(C)=O)[C@]5(CC)C=CCN6CC[C@]43[C@@H]65)C2)C1` it was 211 nM (active) and 596 nM (active); in that of `Cc1ccc(N)cc1[N+](=O)[O-]`, “inactive”.

For the origin of these results see PubChem BioAssay (Tox21).
